The campaign covered roughly 310,000 compounds. About 1,200 (0.39%) were called active. No rule for the calls is given here. These entries were drawn from the full list. Results with a measured potency or affinity are listed apart.
Target: Large T antigen (Simian virus 40) (UniProt P03070)
Test: SV40 large T antigen inhibitors, biochemical (AID 1903)
Conditions: SV40 large T antigen ATPase/helicase inhibition assay; at 20 µM; hits give high values

Chain of Large T antigen (Simian virus 40) (P03070 whole entry, looked up): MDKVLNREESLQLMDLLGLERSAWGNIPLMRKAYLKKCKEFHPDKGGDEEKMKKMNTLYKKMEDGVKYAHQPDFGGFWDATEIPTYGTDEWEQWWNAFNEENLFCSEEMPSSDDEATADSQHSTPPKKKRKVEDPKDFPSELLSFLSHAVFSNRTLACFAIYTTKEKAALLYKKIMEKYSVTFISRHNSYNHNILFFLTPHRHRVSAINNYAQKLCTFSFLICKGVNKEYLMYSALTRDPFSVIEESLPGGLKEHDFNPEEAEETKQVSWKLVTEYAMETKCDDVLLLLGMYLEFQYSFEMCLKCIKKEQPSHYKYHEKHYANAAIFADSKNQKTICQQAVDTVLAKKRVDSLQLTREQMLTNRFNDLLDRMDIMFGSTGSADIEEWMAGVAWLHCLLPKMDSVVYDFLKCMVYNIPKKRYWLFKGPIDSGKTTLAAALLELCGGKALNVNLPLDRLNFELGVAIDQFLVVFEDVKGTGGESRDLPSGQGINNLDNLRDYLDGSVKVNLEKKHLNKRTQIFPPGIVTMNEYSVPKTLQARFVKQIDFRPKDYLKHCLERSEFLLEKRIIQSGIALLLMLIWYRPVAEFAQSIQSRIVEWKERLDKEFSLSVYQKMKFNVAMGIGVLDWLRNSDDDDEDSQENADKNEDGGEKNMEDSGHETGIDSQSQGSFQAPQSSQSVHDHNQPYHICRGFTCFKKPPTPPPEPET

inhibition, inactive:
O=C(CCCN1C(=O)CSc2ncccc21)N1CCN(Cc2ccccc2)CC1 -0.33%, COc1cccc(N/C(SCc2ccccc2F)=C(/C#N)C(=O)NCc2cccs2)c1 2.65%, Cc1ccc2[nH]c(=O)c(CN(Cc3ccccc3)C(=S)NCCCN(C)C)cc2c1 2.51%, NC(=O)c1cc(N)ccc1N1CCCC1 18.4%, NC(=O)c1cc(N)ccc1N1CCCCC1 36%, COc1ccc(N(CC(=O)N2CCCC2)S(=O)(=O)c2ccc(NC(C)=O)cc2)cc1 -2.23%, O=C(CCc1ccccc1)Nc1nc2nc(-c3ccccc3)cc(=O)n2[nH]1 -26.7%, C/C(O)=C(/C#N)c1nc2ccccc2[nH]1 7.8%, C/C(O)=C(\C#N)c1nc2ccccc2[nH]1 1.46%, O=S(=O)(c1cc(-c2nnc(-c3ccc(Br)cc3)o2)ccc1Br)N1CCCCCC1 4.66%, O=C(Nc1ccc(Cl)cc1Cl)c1ccc(-c2ccccc2)cc1 3.2%, CN(C)c1nn(C(=O)Nc2cccc(C(F)(F)F)c2)cc1-c1ccccc1 23.9%, CN1CCN(S(=O)(=O)c2cnccc2N2CCN(c3cccc(Cl)c3)CC2)CC1 25%, Cc1c(C(=O)/C=C/N(C)C)nnn1-c1ccc(F)c(Cl)c1 10.7%, CC(NS(=O)(=O)c1ccc(Br)cc1)C(N)=O (stereo not given) 3.6%, COc1ccc(/C=N/NC(=O)c2ccc(N)cc2)cc1Cn1cc([N+](=O)[O-])cn1 -3.89%, COc1ccc(/C=N/NC(=O)c2ccncc2)cc1CN1CCOCC1 14.2%, COc1ccc(/C=N/NC(=O)c2ccccc2O)cc1Cn1cc([N+](=O)[O-])cn1 12.7%, COc1cc(/C=N\NC(=O)c2ccc(Cn3cc(Br)c([N+](=O)[O-])n3)o2)cc(OC)c1O 32.8%, Cc1c(Cl)c([N+](=O)[O-])nn1Cc1ccc(C(=O)N/N=C\c2ccccn2)o1 6.44%, COc1ccc(/C=N/NC(=O)c2cccc(Br)c2)cc1CN1CCOCC1 4.55%, COc1ccc(/C=N/NC(=O)c2ccc(Cn3cc([N+](=O)[O-])cn3)o2)cc1O 17.9%, Cc1c(Cl)c([N+](=O)[O-])nn1Cc1ccc(C(=O)N/N=C\c2cccc(Br)c2)o1 -0.98%, Cc1ccc([N+](=O)[O-])c(C(=O)N/N=C/c2cccnc2)c1 13.6%, O=[N+]([O-])c1cccc(/C=N/N2CCN(Cc3ccccc3)CC2)c1 16.1%, CN1CCOc2ccc(S(=O)(=O)NCCc3ccc(Cl)cc3)cc21 4.83%, CC(Oc1ccc(Br)cc1)C(=O)NCC(c1cccs1)N1CCOCC1 (stereo not given) 0.98%, O=C(NNc1ccc([N+](=O)[O-])cc1)C1C2CCCCC21 (stereo not given) 2.05%, CC1CCN(S(=O)(=O)c2cccc(C(=O)N(Cc3ccccc3)c3ccccn3)c2)CC1 6.8%, CN(C)/C=C(\C#N)C(=O)Nc1ccc(F)cc1 -1.08%, CN(C)/C=C(\C#N)C(=O)Nc1ccc(F)c(Cl)c1 14.7%, COc1ccc(C)cc1NC(=O)c1ccc2c(O)c(S(=O)(=O)c3ccccc3)c(=O)[nH]c2c1 13.8%, CC(C)(C)c1ccc(OCC(O)CSc2ncn[nH]2)cc1 (stereo not given) 3.06%, COc1ccc2c(c1)C(=O)CC(c1ccccc1F)O2 (stereo not given) 15.3%, COc1ccc2c(c1)C(=O)c1ccccc1CO2 10.1%, O=C1C2C3C=CC(CO)(O3)C2C(=O)N1c1ccccc1-c1ccccc1 (stereo not given) 13.7%, CCN(CC)C(=O)c1c(-c2ccccc2)oc2ccc(O)cc12 13.9%, O=C(O)c1c(-c2ccccc2)oc2ccc(O)cc12 15%, CCn1c(=O)n(CC)c2cc([N+](=O)[O-])ccc21 -2.72%, CCn1c(=O)n(CC)c2cc(S(N)(=O)=O)ccc21 3.97%, O=C(COc1ccccc1Cl)NCc1nc(-c2ccccc2)no1 10.2%, Cc1ccc(Nc2nc(N)c([N+](=O)[O-])c(N3CCOCC3)n2)cc1 9.48%, COc1ccc(Nc2nc(N)c([N+](=O)[O-])c(N3CCOCC3)n2)cc1 10.9%, Cc1cc(/C=C(\C#N)C(=O)O)c(C)n1C1CC1 11.4%, O=C(N/N=C/c1ccc(OCc2ccc(F)cc2)cc1)c1ccccc1 1.09%, CCOC(=O)C1CCCN(C(=O)Cn2sc3nc(C)cc(C)c3c2=O)C1 (stereo not given) 73.4%, Cc1cc(C)c2c(=O)n(CC(=O)N3CCC(Cc4ccccc4)CC3)sc2n1 3.6%, Cc1nn(CC(=O)N2CCC(N3CCCCC3)CC2)c(=O)c2c1sc1ccccc12 17.6%, Cc1cccc(N2CCN(C(=O)Cn3nc(C)n4cccc4c3=O)CC2C)c1 (stereo not given) 8.5%, CN1CCN(c2ccc(Cl)cc2NC(=O)c2ccc(=O)n(C)n2)CC1 22.8%, CC(C)c1ccc2[nH]c(O)c(N=NC(=O)c3cccc(S(=O)(=O)Nc4ccccc4Cl)c3)c2c1 -4.52%, COc1ccccc1C(=O)NNC(=O)c1sccc1-n1cccc1 8.72%, CCN(CC)CCN1c2ccccc2Sc2ccccc21 34.5%, CN(C)CCCN1c2ccccc2Sc2ccccc21 33%, CCCCN(C(=O)c1ccc([N+](=O)[O-])o1)c1c(N)n(CC(C)C)c(=O)[nH]c1=O 20.2%, COc1cccc(-c2cc(C(=O)Nc3cc(C)on3)no2)c1 3.2%, Cc1ccc2oc(=O)c3cnn(CC(=O)NCCCOC(C)C)c3c2c1 5.01%, CCOC(=O)Cc1csc(NC(=O)c2ccc3c(c2)OCO3)n1 -7.42%, COc1cc(/C=C2\SC(c3ccc(C)cc3)=NC2=O)cc(OC)c1OC 14.7%, COc1ccc(/C=C2/SC(c3ccc(C)cc3)=NC2=O)cc1OC 7.06%, NC1=NC(=O)/C(=C/c2cc(Br)c(O)c(Br)c2)S1 23.3%, COc1ccc(/C=C2\SC(c3ccc(C)cc3)=NC2=O)cc1OC 4.55%, O=C(Nc1ccc(CN2CCOCC2)cc1)c1ccc(Br)o1 4.15%, CCCc1nn(-c2cc(Cl)ccc2OC)c2c1C(=O)CC(C)(C)C2 2.88%, CC(C)C(=O)N(c1ccc2oc(=O)sc2c1)S(=O)(=O)c1ccccc1 25.6%, CCCC(=O)N(c1ccc2oc(=O)sc2c1)S(=O)(=O)c1cccs1 34.4%, CC(=O)N(c1ccc2oc(=O)sc2c1)S(=O)(=O)c1ccc(C(=O)O)cc1 23.9%, CC(C)C(=O)N(c1ccc2oc(=O)sc2c1)S(=O)(=O)c1cccs1 22.8%, Cc1ccsc1C(=O)OCC(=O)NCc1ccc2c(c1)OCO2 20.1%, O=C(O)C1CC=CCC1C(=O)N1CCCC1 (stereo not given) -0.98%, O=C1NC(=O)/C(=C\c2ccsc2)N1 2.09%, COc1c(-c2ccc(O)c(O)c2)oc2cc(O)cc(O)c2c1=O 9.05%, COCOc1cc(O)c2c(=O)c(OCOC)c(-c3ccc(OCOC)c(OCOC)c3)oc2c1 7.99%, CCn1c(SCC(=O)Nc2nccs2)nnc1-c1ccc(S(=O)(=O)N2CCCCCC2)cc1 -0.295%, Cc1ccc(S(=O)(=O)N2CCCC(C(=O)NCC3CCCO3)C2)cc1 (stereo not given) 3.23%, CC1CN(S(=O)(=O)c2ccccc2)C(C)CN1S(=O)(=O)c1ccccc1 (stereo not given) 8.4%, O=S(=O)(c1ccc(Cl)cc1)N1CCCCCC1 20.7%, Cc1ccc(S(=O)(=O)N2CCN(S(=O)(=O)c3ccccc3)C2)cc1 6.18%, CN1CCN(S(=O)(=O)c2ccc(Cl)cc2)CC1 0.99%, CCCN(CCC)C(=O)Cc1coc2ccc3ccccc3c12 3.36%, Cc1cc2cc(CNC(=O)Nc3ccccc3)ccc2n1C 4.59%, O=C1NCCN/C1=C\C(=O)c1ccc(Cl)cc1 12.3%, CCOc1ccc(NC(=O)COn2nnc3ccc(S(=O)(=O)N4CCOCC4)cc32)cc1 11.2%, O=c1cc(-c2ccccc2[N+](=O)[O-])oc2ccccc12 1.45%, COc1ccc(OC)c(-c2c3cc(O)c(=O)cc-3oc3cc(O)c(O)cc23)c1 73.4%, CCOc1ccccc1-c1c2cc(O)c(=O)cc-2oc2cc(O)c(O)cc12 15.8%, Cc1c2cc(O)c(=O)cc-2oc2cc(O)c(O)cc12 57.6%, CCOc1ccccc1NC(=O)CSc1nnc(CNC(=O)c2cc(OC)c(OC)c(OC)c2)o1 5.49%, COc1ccccc1CNC(c1ccccc1)c1ccccc1 21.1%, COc1ccc(C2NC(c3ccc(OC)c(OC)c3OC)C(C)C(=O)C2C)c(OC)c1OC (stereo not given) -0.23%, CCc1c(C)nc(N)nc1Cl 10.9%, CCOC(=O)C(Sc1cc(C)nc(N)n1)C(C)=O (stereo not given) 7.31%, O=C1C=C(Nc2ccc(Cl)cc2)CC(c2ccco2)C1 (stereo not given) 24.2%, O=C1C=C(Nc2cccc(O)c2)CC(c2ccco2)C1 (stereo not given) 6.63%, COc1ccccc1-c1ocnc1C(=O)N1CCN(S(=O)(=O)c2ccc(NC(C)=O)cc2)CC1 4.74%

From PubChem BioAssay AID1903 (Southern Research Specialized Biocontainment Screening …, 2009)
